Compound activity: PubChem, several laboratories
14-3-3 Bad PPI = disrupts binding of bovine 14-3-3 zeta to phospho-Bad peptide. P63103. TR-FRET 14-3-3zeta/Dy647-pBad peptide displacement, 1 h. inhibition, % at 21.7 µM. 220,000 compounds, 0.71% hits;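 active = inhibition above about 70%, limit read from the data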;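 note: 0% = full 14-3-3 plus peptide FRET controls and 100% = background without 14-3-3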
Target sequence (P63103 whole entry, looked up): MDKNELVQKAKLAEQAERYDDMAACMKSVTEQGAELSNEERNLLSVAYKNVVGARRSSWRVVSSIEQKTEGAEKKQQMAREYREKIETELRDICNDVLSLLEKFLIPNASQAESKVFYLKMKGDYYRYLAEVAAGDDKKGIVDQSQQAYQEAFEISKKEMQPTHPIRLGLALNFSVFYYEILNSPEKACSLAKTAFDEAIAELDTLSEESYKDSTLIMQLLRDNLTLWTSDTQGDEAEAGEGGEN
Mcl1-Bid inh = Mcl-1/Bid interaction inhibition; 220,000 compounds, 0.97% hits; TR-FRET Mcl-1/Bid-Dy647 peptide binding, 1536-well; inhibition, % at 21.7 µM;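 active = compounds that cut the binding signal by more than half at the single screening dose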;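 note: His-tagged Mcl-1 with europium anti-His antibody binding Bid BH3 peptide; 0% = Mcl-1 plus peptide wells and 100% = peptide-only wells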
Target sequence (Q07820 whole entry, looked up): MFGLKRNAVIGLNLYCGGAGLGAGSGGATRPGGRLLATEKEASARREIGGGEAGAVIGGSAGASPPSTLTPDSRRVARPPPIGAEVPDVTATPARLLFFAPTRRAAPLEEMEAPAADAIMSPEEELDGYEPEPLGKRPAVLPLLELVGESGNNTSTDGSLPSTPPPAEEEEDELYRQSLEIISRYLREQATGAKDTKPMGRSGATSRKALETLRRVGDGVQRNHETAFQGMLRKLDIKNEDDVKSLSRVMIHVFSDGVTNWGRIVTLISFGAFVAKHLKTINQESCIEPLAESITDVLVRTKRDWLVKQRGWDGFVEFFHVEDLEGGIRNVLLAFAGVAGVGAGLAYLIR
NCF1 inh = blocks human p47phox regulatory protein of NADPH oxidases | P14598 | p47phox/p22phox peptide binding, fluorescence polarization, 2 h | inhibition, % at 24.7 µM | 220,000 compounds, 0.53% hits;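 active = inhibition above about 30%, limit read from the data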;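 note: 0% = p47phox with labelled peptide and 100% = labelled peptide alone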
m-calpain inh = inhibitors of pig calpain II; purified calpain II, fluorogenic peptide substrate, 30 min; inhibition, % at 16 µM; 220,000 compounds, 0.37% hits; AID 1236;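 active = inhibition above about 50%, limit read from the data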
Mcl1-Noxa inh = disrupts binding of human Mcl-1 to Noxa peptide; Q07820; 220,000 compounds, 1.5% hits; inhibition, % at 21.7 µM; TR-FRET Mcl-1/Noxa peptide binding, 2 h;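 active = compounds that cut the protein-peptide binding signal by more than 50% relative to plate controls in a single-dose test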;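 note: His-tagged Mcl-1 with rhodamine Noxa BH3 peptide and terbium anti-His antibody; 0% = Mcl-1 plus Noxa peptide wells and 100% = peptide-only wells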
Mcl-1 Bim block = human Bim-Mcl-1 interaction inhibition; Q07820; Bead-based flow cytometry, Bim peptide-Mcl-1 binding; 190,000 compounds, 0.1% hits; AID 1009; inhibition, % at 10 µM; in the data active = inhibition above about 40%;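 note: 0% = no compound tracer wells and 100% = peptide blocker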
Active calls of the source: *; [ ] = remark or other dose. Only some compounds are listed: those with a hit (about 3.4% of all), similar ones and a draw of the others.

Cc1ccccc1NCC(=O)N=Nc1c(O)[nH]c2ccc([N+](=O)[O-])cc12 was read as 14-3-3 Bad PPI -16.3, Mcl1-Bid inh -30.4, NCF1 inh 3.9, m-calpain inh -1.6 and Mcl1-Noxa inh 53.5*.
Cc1ccc(-n2c(O)c(C=NC3CCS(=O)(=O)C3)c3ccccc3c2=O)cc1 (stereo unspecified) was read as 14-3-3 Bad PPI 9.1, Mcl1-Bid inh -34.5, NCF1 inh 51.2*, m-calpain inh -34.7, Mcl1-Noxa inh 2.2 and Mcl-1 Bim block -3.0.
Clc1ccc(N/N=C/c2ccncc2)cc1Cl was read as 14-3-3 Bad PPI 0.9, Mcl1-Bid inh -38.8, NCF1 inh -1.5, m-calpain inh 4.5, Mcl1-Noxa inh 51.0* and Mcl-1 Bim block 0.0.
Screening COc1ccc(-c2csc(NC(=O)c3ccccc3NS(=O)(=O)c3ccc(F)c(F)c3)n2)cc1 returned 14-3-3 Bad PPI 1.7, Mcl1-Bid inh 3.8, NCF1 inh -58.0, m-calpain inh 60.5*, Mcl1-Noxa inh 33.5 and Mcl-1 Bim block 1.0.
For COc1cccc(OC)c1C(=O)NC(=S)Nc1ccc2c(c1)OCCO2 the results were 14-3-3 Bad PPI -9.4, Mcl1-Bid inh -37.5, NCF1 inh -6.2, m-calpain inh 29.4, Mcl1-Noxa inh 15.6 and Mcl-1 Bim block 0.0.
CC(C)NC(=O)C(OC(=O)c1ccccc1)C(OC(=O)c1ccccc1)C(=O)O (stereo unspecified) was read as 14-3-3 Bad PPI 70.2*, Mcl1-Bid inh 15.0, NCF1 inh -12.9, m-calpain inh -13.1, Mcl1-Noxa inh 2.3 and Mcl-1 Bim block -4.0.
Screening COC(=O)C1=C(C)N(C)C(=S)N(C)C1c1cccc(Br)c1 (stereo unspecified) returned 14-3-3 Bad PPI -4.7, Mcl1-Bid inh 5.1, NCF1 inh -3.0, m-calpain inh 17.7, Mcl1-Noxa inh 13.3 and Mcl-1 Bim block 0.0.
`COc1ccc(C(=O)OC(C)CN2CCN(C)CC2)cc1OC` (stereo unspecified) gave 14-3-3 Bad PPI 88.9*, Mcl1-Bid inh 42.0, NCF1 inh -3.4, m-calpain inh 2.0, Mcl1-Noxa inh 16.9 and Mcl-1 Bim block -1.0.
`C=C(C)C1CC=C(C)/C(=N/NC(=O)c2ccc(NC(=O)c3cccc(C)c3)cc2)C1` (stereo unspecified) gave 14-3-3 Bad PPI -4.1, Mcl1-Bid inh -59.3, NCF1 inh 36.8*, m-calpain inh -25.6, Mcl1-Noxa inh 8.6 and Mcl-1 Bim block 0.0.
`COc1ccc(-c2c(C)n([O-])c3c([n+]2=O)CCCC3)cc1OC` gave 14-3-3 Bad PPI 3.2, Mcl1-Bid inh -20.9, NCF1 inh -10.9, m-calpain inh -24.2, Mcl1-Noxa inh 10.1 and Mcl-1 Bim block 0.0.
`CCOC(=O)C1=C(O)/C(=C\c2ccc(CNC(=O)C(=O)Nc3ccccc3)o2)N=C1C` gave 14-3-3 Bad PPI 0.9, Mcl1-Bid inh 39.9, NCF1 inh -13.0, m-calpain inh -162.7, Mcl1-Noxa inh 95.9* and Mcl-1 Bim block -1.0.
`Cc1cc(C(=O)N/N=C/c2ccc([N+](=O)[O-])o2)c(C)o1` gave 14-3-3 Bad PPI 0.7, Mcl1-Bid inh -19.7, NCF1 inh 56.4*, m-calpain inh 15.6 and Mcl1-Noxa inh 15.3.
Screening CCNC(=S)N/N=C/c1cccc(C)c1 returned 14-3-3 Bad PPI -0.8, Mcl1-Bid inh -49.1, NCF1 inh -0.9, m-calpain inh 11.8, Mcl1-Noxa inh 9.8 and Mcl-1 Bim block -4.0.
`CCO[C@H]1OC(C(=O)Nc2ccccc2)=C[C@@H](c2ccc(C(F)(F)F)cc2)[C@@H]1CCCO` gave 14-3-3 Bad PPI -8.1, Mcl1-Bid inh 29.8, NCF1 inh 1.7, m-calpain inh 17.6, Mcl1-Noxa inh 7.5 and Mcl-1 Bim block -3.0.
Screening Cc1nn(Cc2ccc(Cl)cc2)c(C)c1NC(=O)CSc1nc2c(c(C(F)(F)F)n1)CCc1ccccc1-2 returned 14-3-3 Bad PPI 34.7, Mcl1-Bid inh 41.7, NCF1 inh 44.9*, m-calpain inh -56.4, Mcl1-Noxa inh -9.6 and Mcl-1 Bim block 0.0.
CC1(C)CC(=O)C2=C(C1)N(Cc1ccccc1)C(=O)C2(NC(=O)C(C)(C)C)C(F)(F)F (stereo unspecified) was read as 14-3-3 Bad PPI 0.6, Mcl1-Bid inh -9.4, NCF1 inh 5.7, m-calpain inh 16.6, Mcl1-Noxa inh 11.3 and Mcl-1 Bim block 3.0.
For O=C(OCC(=O)N1CCCCCC1)c1ccc([N+](=O)[O-])cc1Cl the results were 14-3-3 Bad PPI 4.3, Mcl1-Bid inh -10.2, NCF1 inh -0.8, m-calpain inh 15.9, Mcl1-Noxa inh 1.8 and Mcl-1 Bim block 0.0.
`C#CCOCCOCCOCCNc1nc(N2CCN(C(=O)[C@H](CCC(=O)O)n3cc(C(N)CC(C)C)nn3)CC2)nc(N2CCN(C(=O)[C@H](CCC(=O)O)n3cc(C(N)CC(C)C)nn3)CC2)n1` (stereo partly specified) gave 14-3-3 Bad PPI 26.8, Mcl1-Bid inh 67.2*, m-calpain inh 20.4, Mcl1-Noxa inh 35.7 and Mcl-1 Bim block -2.0.
Cc1ccsc1/C=N/n1c(COc2ccccc2)n[nH]c1=S was read as 14-3-3 Bad PPI -4.1, Mcl1-Bid inh -75.0, NCF1 inh 3.1, m-calpain inh 1.3, Mcl1-Noxa inh 7.8 and Mcl-1 Bim block -23.0.
For Cc1ccsc1/C=N/NC(=O)Cc1cccn1C the results were 14-3-3 Bad PPI -1.0, Mcl1-Bid inh -4.1, NCF1 inh -8.2, m-calpain inh -16.1, Mcl1-Noxa inh 20.7 and Mcl-1 Bim block -1.0.
`CCC1(C)Cc2c(sc3nnn(CC(=O)Nc4ccccc4C)c(=O)c23)CO1` (stereo unspecified) gave 14-3-3 Bad PPI -5.1, Mcl1-Bid inh 18.6, NCF1 inh -4.7, m-calpain inh 8.4, Mcl1-Noxa inh 53.5* and Mcl-1 Bim block 0.0.
For Cn1c(=O)c2c(nc(N3CCCCCC3)n2CC(O)COc2ccccc2)n(C)c1=O (stereo unspecified) the results were 14-3-3 Bad PPI 72.4*, Mcl1-Bid inh -5.3, NCF1 inh -0.3, m-calpain inh 2.6, Mcl1-Noxa inh 9.0 and Mcl-1 Bim block 5.0.
For O=C(NN=C1C2CC3CC1CC(Cl)(C3)C2)c1cccs1 the results were 14-3-3 Bad PPI 5.2, Mcl1-Bid inh -2.9, NCF1 inh -11.2, m-calpain inh 31.2, Mcl1-Noxa inh -3.1 and Mcl-1 Bim block 1.0.
`COCCN1C(=O)c2cc(C(=O)Nc3ccc(OC)c(OC)c3)ccc2C1Nc1ccc(OC)c(OC)c1` (stereo unspecified) gave 14-3-3 Bad PPI -6.3, Mcl1-Bid inh -42.8, NCF1 inh 0.5, m-calpain inh -45.4, Mcl1-Noxa inh 17.0 and Mcl-1 Bim block 0.0.
`c1csc(CN2CCOCC2)c1` gave 14-3-3 Bad PPI 82.8*, Mcl1-Bid inh 20.9, NCF1 inh -1.2, m-calpain inh 23.6, Mcl1-Noxa inh 18.5 and Mcl-1 Bim block 2.0.
Screening COc1cc(C(=O)NC(CCSC)C(=O)OCC(=O)C(C)(C)C)cc(OC)c1OC (stereo unspecified) returned 14-3-3 Bad PPI -24.9, Mcl1-Bid inh -11.1, NCF1 inh -6.9, m-calpain inh -20.7, Mcl1-Noxa inh -2.4 and Mcl-1 Bim block 14.0.
Cn1c(=O)c2c(-c3ccccc3)n(C3CCCCC3)cc2n(C)c1=O was read as 14-3-3 Bad PPI 18.9, Mcl1-Bid inh -94.1, NCF1 inh 56.9*, m-calpain inh 8.0, Mcl1-Noxa inh -8.1 and Mcl-1 Bim block 0.0.
`O=C(/C=C/Nc1ccc([N+](=O)[O-])cc1)c1ccc(Br)cc1` gave 14-3-3 Bad PPI 24.6, Mcl1-Bid inh 14.6, NCF1 inh 2.9, m-calpain inh -20.8, Mcl1-Noxa inh 53.1* and Mcl-1 Bim block 0.0.
